CYP2C19 inh – blockers of cytochrome P450 2C19 activity – biochemical, luminescence, ADME assay, primary screen | P33261 | CYP2C19 Supersomes, luciferin-H EGE luminescence, 30 min | inhibition, % at 5 µM | 96,000 compounds, 21% hits | AID 778, 2007;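 active means CYP2C19 inhibition above a set limit at 5 µM in the primary screen, cut at about 50% in these data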
Target sequence (P33261 whole entry, looked up): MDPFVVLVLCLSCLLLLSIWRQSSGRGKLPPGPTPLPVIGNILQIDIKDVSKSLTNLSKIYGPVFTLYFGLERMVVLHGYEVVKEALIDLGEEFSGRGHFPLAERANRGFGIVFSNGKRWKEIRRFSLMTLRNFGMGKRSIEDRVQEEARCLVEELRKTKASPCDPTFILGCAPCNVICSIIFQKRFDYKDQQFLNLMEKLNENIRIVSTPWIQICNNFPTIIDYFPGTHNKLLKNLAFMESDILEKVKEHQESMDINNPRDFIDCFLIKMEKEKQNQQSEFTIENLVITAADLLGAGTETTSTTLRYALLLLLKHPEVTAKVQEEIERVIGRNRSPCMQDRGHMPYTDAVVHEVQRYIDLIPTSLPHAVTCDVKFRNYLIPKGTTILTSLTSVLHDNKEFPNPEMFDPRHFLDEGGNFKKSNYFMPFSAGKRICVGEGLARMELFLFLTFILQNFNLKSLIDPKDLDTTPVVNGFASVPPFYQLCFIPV
CYP2C9 inhib – blockers of cytochrome P450 2C9 activity – biochemical, luminescence, ADME assay, primary screen | P11712 | CYP2C9 Supersomes, luciferin-H conversion | inhibition, % at 5 µM | 96,000 compounds, 20% hits;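 active means blocking of liver enzyme CYP2C9 beyond about 50% at 5 µM, limit read from the data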
CYP2C19 act – human CYP2C19 activators, primary screen, biochemical, luminescence; recombinant CYP2C19, luciferin-H EGE luminescence; stronger effect = higher value; 0 = fully inhibited enzyme, 1 = untreated enzyme; activation factor at 5 µM; 96,000 tested, under 10 active; AID 1025, 2008;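 active means activation factor of at least 2 at 5 µM in the primary screen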
CYP2C9 act – human CYP2C9 activators, primary screen, biochemical, luminescence. Cytochrome P450 2C9 (Homo sapiens), P11712. recombinant CYP2C9, luciferin-H conversion; stronger effect = higher value; factor 1 = untreated enzyme, 0 = blocked. activation factor at 5 µM. 96,000 compounds, 1.4% hits. AID 1024, 2008;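 active means activation factor of 2 or more for CYP2C9 at a 5 µM dose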
Of the large screens only hits and unclear results are named; the others gave an inactive call. An excerpt weighted towards active compounds, which were near 31% of everything screened.

COCCn1c(C)cc(C(=O)CSc2nncn2-c2ccccc2)c1C	CYP2C19 inh 57
Cc1ccccc1OCc1nnc(SCC(=O)NCc2ccccc2)n1C	none
Cn1c(C(=O)NCc2cccs2)cc2oc3ccccc3c21	CYP2C19 inh 51.0, CYP2C9 inhib 78.9
COCCn1c(=S)[nH]c2ccc(N(C)C)cc2c1=O	CYP2C19 inh 52
CCOC(=O)c1cccc(NC(=O)c2ccco2)c1	none
COc1cccc(NS(=O)(=O)c2ccc3[nH]cc(C(=O)NCCC(C)C)c(=O)c3c2)c1	CYP2C9 inhib 70
O=C(CN1C(=O)CSc2ccccc21)N1CCc2ccccc21	CYP2C19 inh 82.1
CCOC(=O)C1CCCN(c2c(NCCCN(CC)c3ccccc3)c(=O)c2=O)C1 (stereo not given)	none
CC(=O)NC1CC2CCCC(C1)N2S(=O)(=O)c1ccccc1 (stereo not given)	CYP2C19 inh 50.3
CC(=O)Oc1ccc2c(C)cc(=O)oc2c1	none
COc1ccc(C(C)=O)c(Oc2nc(CN3CCOCC3)nc3scc(-c4cccs4)c23)c1	CYP2C9 inhib 51
Cc1cccc(/C(N)=N/OC(=O)c2cccs2)c1	none
COc1ccc(N=C(C)C2=C(O)COC2=O)cc1	none
O=C(CSc1nnc(-c2ccccc2O)o1)Oc1ccc(OCc2ccccc2)cc1	none
CC(=O)OCCOc1nc(N(C)C)nc(N(C)C)n1	none
O=C(CN1CCN(C2CCCCC2)CC1)Nc1ccccc1-c1ccccc1	none
COC(=O)c1ccccc1NC(=O)c1ccc(COc2ccccc2)o1	none
CCN(CC)S(=O)(=O)c1cc(C(=O)NC2CCCCC2)ccc1C	CYP2C9 inhib 65
CC(Oc1ccc(-c2ccccc2)c(F)c1)c1ccn(S(=O)(=O)c2ccc(Cl)cc2)n1 (stereo not given)	CYP2C9 inhib 68.1
CCOc1cc(NC(=O)c2ccco2)c(OCC)cc1NC(=O)CCC(=O)NCc1cccnc1	none
COc1ccc(NC(=O)[C@@H]2[C@@H]3C(=O)N(C4CCCCC4)C(=O)[C@@H]3C3c4ccccc4C=CN32)cc1 (stereo not given in full)	CYP2C9 inhib 57.4
CCOc1cc(CNCc2cccs2)cc(Br)c1OCC	CYP2C19 inh 73.0
COc1ccc(S(=O)(=O)Cc2ccc(C(=O)N3CCN(c4cccc(C)c4)C(C)C3)o2)cc1 (stereo not given)	CYP2C19 inh 58, CYP2C9 inhib 90
CCOC(=O)N1CCN(C(=O)CN(C2CCCCC2)S(=O)(=O)c2ccc(Cl)cc2)CC1	none
O=C(Nc1nnc(Cc2ccc(Cl)cc2)s1)c1ccco1	CYP2C9 inhib 63
CCOC(=O)N1CCN(C(=O)c2ccc3c(c2)NC(=O)C(N2CCOCC2)S3)CC1 (stereo not given)	none
CCOP(=O)(OCC)c1nc(-c2cccc3ccccc23)oc1NCc1ccccc1	none
O=C(O)C1CCCN1S(=O)(=O)c1cc(Cl)ccc1Cl (stereo not given)	CYP2C9 act 2.2
O=S(=O)(c1cc(Cl)ccc1Br)N1CCCCC1	CYP2C19 inh 96, CYP2C9 act 3.2
Cc1nc(CS(=O)(=O)c2ccccc2)cc(Sc2ccccc2Cl)n1	none
COC(=O)c1cc(C(=O)OC)n(Cc2ccc(F)cc2)n1	CYP2C19 inh 74.2
COCCCNC(=O)c1c(NC(=O)c2cccs2)sc2c1CCCC2	none
CCC(SCC(=O)OC)C(=O)Nc1nnc(C(C)C)s1 (stereo not given)	none
CCOC(=O)/C(=N\Nc1cc(C(F)(F)F)ccc1Cl)N(CC)CC	CYP2C19 inh 80.1
COC(=O)c1c(-c2ccccc2)csc1NC(=O)CSc1ncnc2sc(C)c(C)c12	CYP2C9 inhib 70.6
NC(=O)COC(=O)CNC(=O)c1ccc(Cl)cc1	none
CC(Sc1cccc(C(F)(F)F)c1)C(=O)NC(N)=O (stereo not given)	CYP2C9 act 2.4
COc1ccc(N(C(=O)c2ccc(S(=O)(=O)N3CCOCC3)cc2)C2C=CS(=O)(=O)C2)cc1 (stereo not given)	none
Cc1ccc2c(c1)N(CC(=O)c1cccc(Cl)c1)C(=O)C(C)O2 (stereo not given)	none
CCn1c(SCC(=O)NCC(=O)Nc2ccc(F)cc2)nnc1-c1ccncc1	none
CCN(C(C)=O)c1nnc(CSc2nc3ccccc3s2)s1	CYP2C19 inh 88
O=S(=O)(NCC1CCCO1)c1ccc2c(c1)OCCO2 (stereo not given)	none
O=C(CCN1CCC(c2ccccc2)C1)c1ccccc1 (stereo not given)	CYP2C19 inh 88.5, CYP2C9 inhib 57.9
O=S(=O)(c1cc(Cl)ccc1Cl)N1CCCC1	CYP2C19 inh 56, CYP2C9 act 3.5
COc1ccc2c(c1)C1NC(=S)NC(C)(O2)C1C(=O)Nc1ccccc1C (stereo not given)	none
CC1CN(Cc2ccc(Cl)cc2Cl)CC(C)O1 (stereo not given)	CYP2C19 inh 54
COc1ccc(C(=O)NC2CCCCCC2)cc1S(=O)(=O)N1CCCc2ccccc21	none
Cn1c(SCC(=O)Nc2cc(=O)n(C)c(=O)n2C)nnc1-c1cccs1	none
CCN1CCCC1Cn1cnc2c([nH]c3cccc(Cl)c32)c1=O (stereo not given)	none
CCOc1ccc(NC(=O)Nc2ccc3nccnc3c2)cc1	none
COc1ccccc1N1CCN(Cc2ccsc2)CC1	none
C=C(Cl)COc1cc(C)cc2oc(=O)cc(CC)c12	CYP2C9 inhib 52
CCOC(=O)c1[nH]c2ccc(OC)cc2c1NC(=O)CCN1CCC(C)CC1	none
O=C(c1cccs1)N1CCC(c2ccccc2)C1 (stereo not given)	CYP2C19 inh 97.9, CYP2C9 inhib 80.7
Cc1ccc(C2C(C#N)=C(N)Oc3c2oc(CO)cc3=O)o1 (stereo not given)	none
O=C(COC(=O)c1ccccc1Oc1ccccc1)NC1CCS(=O)(=O)C1 (stereo not given)	none
CCOc1ccc(C)cc1-n1nc2ccccc2n1	none
CCN(CCCNC(=O)c1c(C)cc(=O)oc1C)c1cccc(C)c1	CYP2C19 inh 91.8, CYP2C9 inhib 71.6
COc1ccc(C2CCCN2C(=O)Nc2ccc(C)c(C)c2)cc1OC (stereo not given)	CYP2C19 inh 76
CC(C)NC(=O)COC(=O)c1cc(=O)[nH]c2ccccc12	none
COc1ccccc1Oc1nnnn1-c1ccc(C(N)=O)cc1	none
Cc1nn(S(=O)(=O)c2ccccc2)c(C)c1Sc1ccc([N+](=O)[O-])cc1	CYP2C19 inh 62
Cn1c(SCC2CCCCC2)nnc1-c1ccncc1	CYP2C19 inh 100, CYP2C9 inhib 87
O=C(Nc1ccc2oc(-c3cccnc3)nc2c1)c1cccnc1	none
O=c1n(-c2cccc(Cl)c2)c(=O)n2n1CCC2	none
CCOC(=O)NC(c1cccc(Cl)c1)C1CCCCCC1=O (stereo not given)	CYP2C19 inh 97, CYP2C9 inhib 56
COc1ccc(N2CCN(C(=O)CCCOc3cc(=O)n(C)c4ccccc34)CC2)cc1	CYP2C19 inh 88, CYP2C9 inhib 88
CCCc1cc(=O)n2[nH]c(NCc3cccs3)nc2n1	none
